# Results published in the supplement of paper PMC12494721.
# Where a name gives a salt, the structure may show the parent alone.
# How the values were obtained:
# Conditions in all cases: incubation time: 27 h, anaerobic, 37 °C;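 for the amine columns active = adjusted P below 0.05 in both replicates with a change the same way and a mean fold change under 0.8 or over 1.25; inactive = the rest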
# [1] = tested on: Clostridium sporogenes DSM 1664; assay: growth (OD595) fold change vs plate DMSO controls (fold change (ratio)); higher = more growth
# Method in brief: (§1)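 Each value is the mean of 2 biological replicates, and fold changes above 1.5 were set to NA. The underlying readings were taken at 595 nm from shaken anaerobic mGAM cultures in 96-well plates after 27 h at 37 °C. They were blank-subtracted, corrected for compound background using 20 µM compound solutions in water, and converted to OD with a calibration factor of 5. Growth is the fold change relative to the median of the plate DMSO controls.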
# Escherichia coli IAI1 [2] = assay: as above
# Method in brief: as §1
# [3] = tested on: Klebsiella aerogenes DSM 30053; assay: as above
# Method in brief: as §1
# [4] = tested on: Ruminococcus gnavus DSM 108212; assay: as above
# Method in brief: as §1
# [5] = tested on: Klebsiella aerogenes DSM 30053; assay: fold change of Histamine concentration vs plate DMSO controls (fold change (ratio)); higher = more amine produced, active = hit call of the paper (significant change in both replicates, either direction)
# Method in brief: (§2)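 In 80 µL wells, cultures of four gut bacterial strains in mGAM started at OD 0.1 before a 1:1 dilution and grew anaerobically at 37 °C for 27 h. Compounds were added to 20 µM final, except sweeteners at 50 µM final. After extraction of whole cultures with cold acetonitrile/methanol plus 0.1% formic acid and centrifugation, amines were measured by LC–triple-quadrupole MS in dynamic MRM mode against external calibration curves, with within-batch drift correction. Values give fold change over DMSO controls on the same plate, averaged across 2 biological replicates.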
# [6] = tested on: Clostridium sporogenes DSM 1664; assay: fold change of Tryptamine concentration vs plate DMSO controls (fold change (ratio)); higher = more amine produced, active = hit call of the paper (significant change in both replicates, either direction)
# Method in brief: as §2
# [7] = tested on: Ruminococcus gnavus DSM 108212; assay: as above
# Method in brief: as §2
# Escherichia coli IAI1 [8] = assay: fold change of Putrescine concentration vs plate DMSO controls (fold change (ratio)); higher = more amine produced, active = hit call of the paper (significant change in both replicates, either direction)
# Method in brief: as §2
# [9] = tested on: Klebsiella aerogenes DSM 30053; assay: as above
# Method in brief: as §2
# Escherichia coli IAI1 [10] = assay: fold change of Cadaverine concentration vs plate DMSO controls (fold change (ratio)); higher = more amine produced, active = hit call of the paper (significant change in both replicates, either direction)
# Method in brief: as §2
# [11] = tested on: Klebsiella aerogenes DSM 30053; assay: as above
# Method in brief: as §2
# [12] = tested on: Ruminococcus gnavus DSM 108212; assay: fold change of 2-Phenylethylamine concentration vs plate DMSO controls (fold change (ratio)); higher = more amine produced, active = hit call of the paper (significant change in both replicates, either direction)
# Method in brief: as §2
Compound,growth [1],growth (Escherichia coli IAI1 [2]),growth [3],growth [4],fold change of Histamine concentration [5],fold change of Tryptamine concentration [6],fold change of Tryptamine concentration [7],fold change of Putrescine concentration (Escherichia coli IAI1 [8]),fold change of Putrescine concentration [9],fold change of Cadaverine concentration (Escherichia coli IAI1 [10]),fold change of Cadaverine concentration [11],fold change of 2-Phenylethylamine concentration [12]
N[C@@H](CCC(=O)N[C@@H](CS)C(=O)NCC(=O)O)C(=O)O [Glutathione] (20 µM),1.1,1.04,1.04,1.22,0.965 (inactive),1.1 (inactive),1.01 (inactive),1.04 (inactive),1.01 (inactive),1.03 (inactive),1.01 (inactive),1.02 (inactive)
CCCCOC(=O)c1ccc(N)cc1 [Butamben] (20 µM),1.36,1,1.01,0.962,1 (inactive),1.04 (inactive),0.94 (inactive),0.935 (inactive),0.988 (inactive),1.01 (inactive),0.999 (inactive),0.915 (inactive)
C[C@@H]1C[C@H]2[C@@H]3C[C@H](F)C4=CC(=O)C=C[C@]4(C)[C@@]3(F)[C@@H](O)C[C@]2(C)[C@@]1(O)C(=O)COC(=O)C(C)(C)C [Flumethasone pivalate] (20 µM),0.889,0.954,1,0.811,1.04 (inactive),1 (inactive),1.04 (inactive),1 (inactive),0.998 (inactive),1.02 (inactive),0.984 (inactive),1.05 (inactive)
NC(=O)OCC(COC(N)=O)c1ccccc1 [Felbamate] (20 µM),1.07,0.986,0.988,0.902,0.989 (inactive),1.02 (inactive),1.05 (inactive),1 (inactive),0.993 (inactive),1.05 (inactive),0.985 (inactive),1.07 (inactive)
COc1cc(OC)c(C(=O)CCCN2CCCC2)c(OC)c1 [Buflomedil hydrochloride] (20 µM),1.11,1.03,0.965,0.743,1.08 (inactive),1.08 (inactive),1.03 (inactive),1.04 (inactive),1.02 (inactive),1.03 (inactive),0.997 (inactive),0.992 (inactive)
CO/N=C(\C(=O)N[C@@H]1C(=O)N2C(C(=O)O)=C(COC(C)=O)CS[C@H]12)c1csc(N)n1 [Cefotaxime sodium salt] (20 µM),0.00126,0.00374,0.601,0.2,0.733 (inactive),0.0286 (active),0.0769 (active),0.143 (active),0.729 (inactive),0.574 (active),1.02 (inactive),0.055 (active)
Cc1c(OCC(F)(F)F)ccnc1C[S+]([O-])c1nc2ccccc2[nH]1 (stereo not given) [Lansoprazole] (20 µM),1,1.06,1.01,1.02,1.03 (inactive),1.02 (inactive),0.974 (inactive),1.03 (inactive),1.01 (inactive),1.03 (inactive),1.01 (inactive),0.971 (inactive)
c1ccc2cc3c(ccc4ccccc43)cc2c1 [Benz[a]anthracene] (20 µM),1.13,0.981,1.02,0.97,1.07 (inactive),1.17 (inactive),1.12 (inactive),1.02 (inactive),0.901 (inactive),0.963 (inactive),1.17 (inactive),1.3 (inactive)
O=C(NC(Cc1cc(=O)[nH]c2ccccc12)C(=O)O)c1ccc(Cl)cc1 (stereo not given) [Rebamipide] (20 µM),0.925,1.01,0.964,0.957,0.934 (inactive),1.06 (inactive),1.28 (active),1.07 (inactive),0.965 (inactive),0.957 (inactive),1 (inactive),1.52 (active)
N=C(N)N1CCc2ccccc2C1 [Debrisoquin sulfate] (20 µM),1.11,1,1.02,1.13,1.01 (inactive),1.03 (inactive),1.02 (inactive),1.03 (inactive),1 (inactive),0.999 (inactive),0.993 (inactive),1.05 (inactive)
O=C(O)/C=C/c1ccc(Cn2ccnc2)cc1 [Ozagrel hydrochloride] (20 µM),0.923,0.982,0.994,0.975,1.02 (inactive),1.01 (inactive),1.04 (inactive),1.01 (inactive),0.993 (inactive),1.01 (inactive),0.986 (inactive),0.999 (inactive)
C#C[C@]1(O)CC[C@H]2[C@@H]3CCC4=CC(=O)CC[C@@H]4[C@H]3CC[C@@]21CC [(D-) Norgestrel] (20 µM),1.06,0.994,1.02,0.996,1.05 (inactive),1.01 (inactive),1.01 (inactive),0.982 (inactive),0.998 (inactive),1.03 (inactive),0.985 (inactive),0.978 (inactive)
CC(=O)Nc1ccc(C(=O)O)cc1 [Acedoben] (20 µM),1.09,1,0.977,0.997,1.02 (inactive),0.935 (inactive),1.03 (inactive),1.01 (inactive),1 (inactive),1.02 (inactive),0.995 (inactive),1 (inactive)
Cn1c(=O)c2c(ncn2C)n(C)c1=O [Caffeine] (20 µM),1.15,0.986,0.977,0.963,1.07 (inactive),0.982 (inactive),1.06 (inactive),0.987 (inactive),0.997 (inactive),1.03 (inactive),0.987 (inactive),1.06 (inactive)
COc1ccccc1OCC(O)CN1CCN(CC(=O)Nc2c(C)cccc2C)CC1 (stereo not given) [Ranolazine] (20 µM),1.13,1.01,1.13,0.994,0.957 (inactive),1.03 (inactive),1.03 (inactive),0.997 (inactive),1.01 (inactive),1.01 (inactive),1.01 (inactive),1.06 (inactive)
O=C1c2cccc3c2[C@H](CCC3)CN1[C@@H]1CN2CCC1CC2 [Palonosetron hydrochloride] (20 µM),1,1.05,0.978,0.887,1.09 (inactive),0.963 (inactive),1.04 (inactive),1.06 (inactive),0.996 (inactive),0.979 (inactive),0.983 (inactive),1.04 (inactive)
C[C@]12CC[C@@H]3c4ccc(O)cc4CC[C@H]3[C@@H]1CCC2=O [Estrone] (20 µM),1.03,1.02,1.03,1.01,1.07 (inactive),1.06 (inactive),0.894 (inactive),1.04 (inactive),1.02 (inactive),1.02 (inactive),1.01 (inactive),0.884 (inactive)
Cc1cn[nH]c1 [Fomepizole] (20 µM),0.879,0.987,0.971,1.15,1.03 (inactive),1.03 (inactive),1.01 (inactive),0.999 (inactive),0.995 (inactive),1.02 (inactive),0.986 (inactive),0.988 (inactive)
CC(C)NC[C@H](O)COc1cccc2ccccc12 [(S)-(-)-Propranolol hydrochloride] (20 µM),0.943,1.03,1.07,1.14,0.885 (inactive),1.02 (inactive),1 (inactive),0.986 (inactive),0.993 (inactive),0.968 (inactive),1.01 (inactive),1.02 (inactive)
COc1cc(-c2ccc(=O)[nH]n2)ccc1OC(F)F [Zardaverine] (20 µM),1.12,0.946,1.09,0.984,0.932 (inactive),0.971 (inactive),0.994 (inactive),0.953 (inactive),0.987 (inactive),1.01 (inactive),0.997 (inactive),0.952 (inactive)
CN(C)CCc1c[nH]c2ccc(C[C@H]3COC(=O)N3)cc12 [Zolmitriptan] (20 µM),1.04,1.06,1.01,0.975,1.01 (inactive),1.04 (inactive),1.04 (inactive),1.01 (inactive),1.01 (inactive),1.01 (inactive),0.993 (inactive),1.06 (inactive)
CCN(CC)CCNC(=O)COc1ccc(OC)cc1 [Mefexamide hydrochloride] (20 µM),0.963,1.01,1.08,1.05,0.874 (inactive),1.07 (inactive),1.01 (inactive),1.02 (inactive),0.961 (inactive),1.05 (inactive),1.02 (inactive),0.977 (inactive)
CCCCCNC(=N)N/N=C/c1c[nH]c2ccc(OC)cc12 [Tegaserod maleate] (20 µM),0.905,1.01,1,1.08,0.983 (inactive),0.923 (inactive),0.791 (inactive),0.992 (inactive),0.997 (inactive),1.04 (inactive),1 (inactive),0.994 (inactive)
CC[N+]1(CC)CCC(=C(c2ccccc2)c2ccccc2)C1C (stereo not given) [Prifinium Bromide] (20 µM),1.1,1.08,1.04,0.925,0.982 (inactive),1.02 (inactive),0.907 (inactive),1.07 (inactive),1 (inactive),0.989 (inactive),1.01 (inactive),0.85 (inactive)
COc1ccc2cc(CCC(C)=O)ccc2c1 [Nabumetone] (20 µM),1,0.792,1.01,0.995,0.912 (inactive),0.926 (inactive),0.944 (inactive),0.871 (inactive),0.974 (inactive),1.09 (inactive),1.01 (inactive),0.946 (inactive)
